Bioassay records from PubChem BioAssay.
Sampled rows, rich in hits. Any-hit rate of the full collection: about 3.4%.
PP1 inh: counter-screen for PP5 inhibitors: inhibitors of human PP1-alpha; purified PP1alpha, OMFP fluorescence; inhibition, % at 6.7 µM; actives 0.9% (n = 320,000); P62136;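 active = inhibition above the mean inhibition of all tested compounds plus 3 SD, computed separately for each screening campaign, cut at about 15% in these data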
Target sequence (P62136 whole entry, looked up): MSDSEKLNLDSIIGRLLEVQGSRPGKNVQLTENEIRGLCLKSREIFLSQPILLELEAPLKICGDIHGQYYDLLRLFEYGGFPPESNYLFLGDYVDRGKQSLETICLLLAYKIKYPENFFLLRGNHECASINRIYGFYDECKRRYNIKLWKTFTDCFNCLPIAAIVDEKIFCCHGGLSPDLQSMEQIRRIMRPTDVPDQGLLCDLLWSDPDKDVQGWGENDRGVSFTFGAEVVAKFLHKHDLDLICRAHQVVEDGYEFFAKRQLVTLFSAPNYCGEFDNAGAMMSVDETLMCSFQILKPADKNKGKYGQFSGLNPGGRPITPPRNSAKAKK
PAFAH2 inh: PAFAH2 (human) inhibition; Q99487; recombinant PAFAH2, FP-rhodamine activity probe, fluorescence polarization; inhibition, % at 3.39 µM; actives 0.99% (n = 340,000); AID 492956;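 active = inhibition above the mean over all tested compounds plus 3 SD, cut at about 30% in these data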;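 note: inhibitors block probe labeling of enzyme so polarization drops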
PAFAH1B3 inh: blocks human PAF acetylhydrolase 1B catalytic subunit 3. inhibition, % at 3.39 µM. AID 492972. recombinant PAFAH1B3, FP-rhodamine probe, fluorescence polarization. actives 0.28% (n = 340,000);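 active = inhibition above the screen-wide average of all tested compounds plus 3 SD, cut at about 25% in these data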
PAFAH1B2 FP inh: inhibitors of human PAFAH1B2; P68402; recombinant PAFAH1B2, FP-rhodamine activity probe, fluorescence polarization; inhibition, % at 3.39 µM; actives 1.2% (n = 340,000);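 active = inhibition above the mean of all tested compounds plus 3 SD, cut at about 24% in these data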
Target sequence (P68402 whole entry, looked up): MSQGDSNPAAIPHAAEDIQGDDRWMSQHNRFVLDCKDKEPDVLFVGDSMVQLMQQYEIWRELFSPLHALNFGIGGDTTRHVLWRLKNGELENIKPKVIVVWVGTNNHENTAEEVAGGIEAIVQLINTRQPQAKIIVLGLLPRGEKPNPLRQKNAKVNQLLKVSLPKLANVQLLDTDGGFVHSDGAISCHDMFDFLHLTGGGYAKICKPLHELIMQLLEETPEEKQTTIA
pPAFAH inh: inhibitors of human plasma PAF acetylhydrolase (pPAFAH); Q13093; recombinant pPAFAH, FP-rhodamine probe fluorescence polarization; inhibition, % at 3.39 µM; actives 1.5% (n = 330,000); AID 463082;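 active = inhibition above the mean inhibition across the screen plus 3 SD, cut at about 25% in these data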;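 note: inhibitors block binding of the rhodamine activity-based probe so polarization drops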
PP5 inh: inhibitors of human protein phosphatase 5 (PP5) | AID 1987 | inhibition, % at 6.7 µM | actives 0.18% (n = 320,000) | P53041 | purified PP5c, OMFP substrate fluorescence;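 active = inhibition above the campaign's mean inhibition across all tested compounds plus 3 SD, cut at about 9.5% in these data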
PP5 conf: PP5 (human) inhibition, confirmation; shares compounds with PP5 inh; Purified PP5, fluorogenic phosphatase substrate, fluorescence; inhibition, % at 6.7 µM; actives 22% (n = 460); AID 2331; in the data active = inhibition above about 9.5%
PP1 counter 3x: inhibits human PP1 phosphatase in PP5 counter-screen | shares compounds with PP5 inh | PP1 enzyme, fluorescent phosphatase substrate | inhibition, % at 6.7 µM | actives 4% (n = 460); in the data active = inhibition above about 16%
Each line names hits and unclear results; the compound was inactive in the other large screens (follow-up assays come after a bar, where shown).

O=C(NCCCN1CCOCC1)c1onc(CSc2ccc(F)c(F)c2)c1C(=O)NCCCN1CCOCC1	none
CN1CCN(CC(=O)NN(Cc2ccccc2)c2ccccc2)CC1	PP5 inh 12 | PP5 conf inactive | PP1 counter 3x inactive
CCNCc1cc(Br)c(OCC(=O)Nc2ccccc2)c(OC)c1	PP5 inh 9.9 | PP5 conf inactive | PP1 counter 3x inactive
CN(C)c1cc(N/N=C\c2ccccc2)nc(N(C)C)n1	PP5 inh 16 | PP5 conf 38 | PP1 counter 3x inactive
COc1ccc(-c2n[nH]c(C)c2-c2ccc(Cl)cc2)c(O)c1OC	pPAFAH inh 32, PP5 inh 10 | PP5 conf inactive | PP1 counter 3x inactive
O=C(NNC(=O)c1ccc[nH]1)Nc1cc(Cl)cc(Cl)c1	PP5 inh 16 (no result: PAFAH2 inh, PAFAH1B3 inh, PAFAH1B2 FP inh) | PP5 conf inactive | PP1 counter 3x inactive
CCN(CC)CCN(Cc1cc2cc3c(cc2[nH]c1=O)OCO3)C(=S)NCCCOC	PP5 inh 12 | PP5 conf inactive | PP1 counter 3x inactive
COc1ccc(/C=N/Nc2cc(N(C)C)nc(N(C)C)n2)cc1	PP5 inh 14 | PP5 conf 43 | PP1 counter 3x inactive
CCCN(CCC)CCCNC(=O)Cn1cnc2sc(C)c(S(=O)(=O)N3CCOCC3)c2c1=O	none
N#CCCN(Cc1cccnc1)C(=S)NC1CC2C=CC1C2 (configuration not stated)	none
Cc1ccc(CNC(=O)/C=C/c2ccc(S(=O)(=O)NCc3ccco3)cc2)cc1	none
COc1ccc(N=C2NC(=O)/C(=C/c3ccco3)S2)cc1	none
O=C(CN1C(=O)NC(c2ccccc2)(c2ccccc2)C1=O)Nc1cccnc1Cl	PP5 inh 12 | PP5 conf inactive | PP1 counter 3x inactive
CCn1c(NC(=O)c2ccco2)c(-c2ccccc2Cl)c(=O)c2ccccc21	PP5 inh 12 | PP5 conf inactive | PP1 counter 3x inactive
COc1ccc(OC)c(C2=Nn3c(nnc3-c3cccc(OC(C)C)c3)SC2)c1	PP5 inh 12 | PP5 conf inactive | PP1 counter 3x inactive
CCCc1cc2c(cc1NS(=O)(=O)c1ccc(CCNC(C)=O)cc1)OCO2	PP5 inh 11 | PP5 conf inactive | PP1 counter 3x inactive
COc1ccc(C(=O)Nc2ccc(S(=O)(=O)N3CCCCC3C)cc2)c(OC)c1OC (configuration not stated)	PP5 inh 11 | PP5 conf inactive | PP1 counter 3x inactive
CC(=O)CCC(=O)OCC(=O)c1ccc(C(F)(F)F)cc1	none
COCCn1c(N)c(C(=O)NCC2CCCO2)c2nc3ccccc3nc21 (configuration not stated)	PP5 inh 13 | PP5 conf 15 | PP1 counter 3x inactive
COc1ccc(-c2cc(=O)oc3cc(OC(C)C(=O)O)ccc23)cc1 (configuration not stated)	none
O=C(OCC(=O)N1CCCCC1)c1cccc(NS(=O)(=O)c2ccccc2)c1	none
CCN(CC(=O)Nc1ccc(NC(C)=O)cc1)CC(=O)Nc1cccc(Cl)c1	PP5 inh 9.8 | PP5 conf inactive | PP1 counter 3x inactive
COc1ccc(CCNC(=O)CCS(=O)(=O)c2ccc3c(c2)oc(=O)n3C)cc1OC	none
COc1cccc(NC(=O)Nc2nc(SC)ns2)c1	none
CCCCc1nc2cc(C(=O)NCc3cc(C)n(C)n3)ccc2o1	none
CC(C)c1cc(C(=O)N/N=C/c2c[nH]c3ccccc23)n[nH]1	PP5 inh 9.8 | PP5 conf inactive | PP1 counter 3x inactive
O=C1CC(C(=O)N2CCc3ccccc32)CN1c1ccc(F)cc1 (configuration not stated)	none
CCCc1ccc(Oc2cn[nH]c2-c2ccc(O)cc2O)cc1	PP5 inh 10.0 | PP5 conf inactive | PP1 counter 3x inactive
Nc1ccc(NC(=O)c2ccccc2)c2c1C(=O)c1ccccc1C2=O	none
CC(C)[C@H](NC(=O)c1cc2cc(Cl)ccc2n1C)C(=O)N[C@@H](C(=O)O)c1ccccc1	none
NC(=O)c1ccc(C(F)(F)F)n(Cc2ccc(Cl)cc2)c1=O	PP5 inh 9.9 | PP5 conf inactive | PP1 counter 3x inactive
O=C1OCCC1Sc1nnc(-c2cccc(Br)c2)o1 (configuration not stated)	PP5 inh 12 | PP5 conf inactive | PP1 counter 3x inactive
COCCn1c(N)c(C(=O)NCc2cccs2)c2nc3ccccc3nc21	PP5 inh 11 | PP5 conf inactive | PP1 counter 3x inactive
C[C@H](NC(=O)c1nc[nH]c1C(=O)N[C@@H](Cc1ccccc1)C(=O)OC(C)(C)C)C(=O)OC(C)(C)C	PP5 inh 11 | PP5 conf inactive | PP1 counter 3x inactive
Oc1ccc(Cl)cc1N=Nc1ccccc1	none
Cc1[nH]n(-c2ccccc2)c(=O)c1C(C[N+](=O)[O-])c1ccc(F)cc1 (configuration not stated)	PP5 inh 13 | PP5 conf inactive | PP1 counter 3x inactive
CCCCC1=CC2=C(c3ccco3)C(=O)C(C)(OC(=O)c3ccc(OC)cc3)C(=O)C2=CN1CCCCO (configuration not stated)	none
COc1cc(/C=C2/C(=O)N(c3ccc([N+](=O)[O-])cc3)N=C2N2CCOCC2)ccc1O	PP5 inh 16 | PP5 conf inactive | PP1 counter 3x inactive
O=C(O)C/C(=C\c1cccc(NC(=O)c2ccccc2Cl)c1)c1nc2ccccc2s1	none
Nc1nccc(SCc2ccccc2)n1	none (no result: PP1 inh, pPAFAH inh, PP5 inh)
CC(NC(=O)c1ccc(NC(=O)CC2SC(N3CCCC3)=NC2=O)cc1)c1ccc(F)cc1 (configuration not stated)	none
CC(=O)c1c(C)[nH]c(C(=O)OCC(=O)N(CC(C)C)C2CCS(=O)(=O)C2)c1C (configuration not stated)	none (no result: PP1 inh, pPAFAH inh, PP5 inh)
CCOC(=O)C(Cc1c[nH]c2ccc([N+](=O)[O-])cc12)(NC(C)=O)C(=O)OCC	none (no result: PP1 inh, pPAFAH inh, PP5 inh)
COc1ccc(Oc2ccc3c(C(F)(F)F)cc(C(F)(F)F)nc3n2)cc1	PP5 inh 16 | PP5 conf inactive | PP1 counter 3x inactive
COc1ccc(C)cc1NCc1cc(=O)oc2cc(-c3ccccc3)c(O)cc12	none
O=C(CCN1C(=O)/C(=C/c2ccccc2F)SC1=S)NC1C=CS(=O)(=O)C1 (configuration not stated)	none
Cc1cc(C(=O)N(C2CCCCC2)C2CCCCC2)no1	PP5 inh 9.7 | PP5 conf inactive | PP1 counter 3x inactive
CCc1ccc(C2=NN(c3ccc(S(N)(=O)=O)cc3)C(c3ccc(F)cc3)C2)cc1 (configuration not stated)	PP5 inh 12 | PP5 conf inactive | PP1 counter 3x inactive
Cc1ccc(S(=O)(=O)N(CC(=O)N2CCN(c3ccc(F)cc3)CC2)C2CCCCC2)cc1	PP5 inh 10 | PP5 conf inactive | PP1 counter 3x inactive
COc1ccc(C(C)NS(=O)(=O)Cc2ccccc2)cc1 (configuration not stated)	none
COc1cc(OC)c(C2C(C(=O)Nc3ccc(C)cc3C)=C(C)Nc3ncnn32)cc1OC (configuration not stated)	PP5 inh 15 | PP5 conf inactive | PP1 counter 3x inactive
CCOC(=O)c1nn(-c2ccc(C)cc2)c(=O)c2c(N)scc12	PP5 inh 10.0 | PP5 conf 23 | PP1 counter 3x inactive
